Measured values: PubChem BioAssay (Tox21)
Records with an inconclusive call do not appear. Where a call stands in place of a potency, no number is given. Active and inactive are the calls of the source. The call rests on the fitted dose curve; in most records, active means well fitted cell-killing curve with a large enough effect in the repeat runs; inconclusive means weak or mixed curves, or effect the other way; inactive means no such curve, though single readings can be large or run the other way.

test: qHTS assay to identify small molecule antagonists of the glucocorticoid receptor (GR) signaling pathway - cell viability counter screen (AID 720693); conditions: GR-bla HeLa viability, CellTiter-Glo luminescence, 18 h, with 5 nM dexamethasone present; series mostly up to 58.5 µM; further: nearly all actives have a fitted effect of over 55% in size
Text: National Center for Advancing Translational Sciences [NCATS]
NIH Chemical Genomics Center [NCGC]
U.S. Environmental Protection Agency [EPA]
National Institutes of Environmental Health Sciences [NIEHS]
National Toxicology Program [NTP]
U.S. Food and Drug Administration [FDA]
The Glucocorticoid receptor (GR) is one of the members of the nuclear receptor family of ligand-dependent transcription factors. GR plays a critical role in carbohydrate, protein and lipid metabolisms and programmed cell death. CellSensor GR-bla HeLa cell line (Invitrogen) contains a beta-lactamase reporter gene under the control of the glucocorticoid response element stably integrated into HeLa cells, a cervical cancer cell line that expresses glucocorticoid receptor. The activation of the reporter gene under culture conditions can be detected by fluorescence intensity. This cell line has been used to screen the Tox21 10K compound library and to identify the compounds that inhibit the GR signaling. The cytotoxicity of the Tox21 compound library against the GR-bla HeLa cell line was tested in parallel by measuring the cell viability using CellTiter-Glo assay in the same wells.
Tox21 Assay Protocol Summary:
The GR-bla HeLa cells were dispensed at 1500 cells/5 ul/well in 1536-well black wall/clear bottom plates using a Multidrop Combi (ThermoFisher Scientific, Waltham, MA) dispenser. After the assay plates were incubated at a 37 C/5% CO2 incubator for 4 hours, 23 nL of compounds dissolved in DMSO, positive controls or DMSO only was transferred to the assay plate by a pintool station (Kalypsys, San Diego, CA), followed by addition of 1 uL of dexamethasone (5 nM, final concentration in the well). The plates were incubated at 37 C for 18 hours. After 1 uL of LiveBLAzerTM B/G FRET substrate was added using a Flying Reagent Dispenser (Aurora Discovery, San Diego, CA), the plates were incubated at room temperature (RT) for 2 hours, and fluorescence intensity was measured by an Envision plate reader (PerkinElmer, Shelton, CT). After measurement of bla assay, 3 ul CellTiter-Glo (Promega, Madison, WI) was added to measure the cytotoxicity and the plates were then incubated at RT for 30 min. The luminescence was measured using a ViewLux (Perkin Elmer) plate reader.

Compound | Potency
CC(C)(C)NCC(O)c1ccc(O)c(CO)c1 (stereo not given) | inactive
COc1ccc(C(=O)c2ccccc2)c(O)c1 | inactive
CC(=O)Oc1ccccc1C(=O)O | inactive
C[C@]12CC[C@@H]3c4ccc(O)cc4CC[C@H]3[C@@H]1CCC2=O | inactive
CC(=O)OC/C=C(C)/C=C/C=C(C)/C=C/C1=C(C)CCCC1(C)C | inactive
CCCCCCCCOc1ccc(C(=O)c2ccccc2)c(O)c1 | inactive
CC(=O)CCC(C)C | inactive
CC(=O)c1ccc(S(=O)(=O)NC(=O)NC2CCCCC2)cc1 | inactive
O=c1c(-c2ccc(O)cc2)coc2cc(O)cc(O)c12 | inactive
C[C@]12CC[C@@H]3c4ccc(O)cc4C[C@@H](CCCCCCCCCS(=O)CCCC(F)(F)C(F)(F)F)[C@H]3[C@@H]1CC[C@@H]2O (stereo not given in full) | inactive
COc1cc2c(c(OC)c1OC)-c1ccc(OC)c(=O)cc1[C@@H](NC(C)=O)CC2 | inactive
C#C[C@]1(O)CC[C@H]2[C@@H]3CCC4=CC(=O)CC[C@@H]4[C@H]3CC[C@@]21CC | inactive
CCCCCCCCCCCCCC(=O)OC(C)C | inactive
Cc1c(N(C)CS(=O)(=O)O)c(=O)n(-c2ccccc2)n1C | inactive
CN/C(=C\[N+](=O)[O-])NCCSCc1ccc(CN(C)C)o1 | inactive
CC1=NN(c2ccccc2)C(=O)C1 | inactive
COc1cc(O)c(C(=O)c2ccccc2)cc1S(=O)(=O)O | inactive
CCc1cc(C(N)=S)ccn1 | inactive
CCCCOCCOCCSC#N | inactive
COc1ccccc1O | inactive

Compound | Potency
NC(=O)N/N=C/c1ccc([N+](=O)[O-])o1 | inactive
C=CCOC(=O)CC(C)C | inactive
CC(=O)/C=C/C1=C(C)CCCC1(C)C | inactive
Cc1ccc(O)c(-n2nc3ccccc3n2)c1 | inactive
CCCCNC(=O)NS(=O)(=O)c1ccc(N)cc1 | inactive
CN(C)Cc1cc(CN(C)C)c(O)c(CN(C)C)c1 | inactive
COC(=O)C1CCC(C(=O)OC)CC1 (stereo not given) | inactive
C1CNCCN1 | inactive
N[C@@H](Cc1c[nH]c2ccc(O)cc12)C(=O)O | inactive
CCCCCCCC(=O)OCC(O)CO (stereo not given) | inactive
Oc1cccc(O)c1 | inactive
C[C@]12C[C@H](O)[C@H]3[C@@H](CCC4=CC(=O)CC[C@@]43C)[C@@H]1CC[C@@H]2C(=O)CO | inactive
NC(=O)N1c2ccccc2C=Cc2ccccc21 | inactive
COCCOCCOC | inactive
COc1cc(C=O)ccc1O | inactive
COC1=CC(=O)C[C@@H](C)[C@]12Oc1c(Cl)c(OC)cc(OC)c1C2=O | inactive
CCOCCO | inactive
O=C(O)CCCCC1CCSS1 (stereo not given) | inactive
C/C=C/c1ccc(O)c(OC)c1 | inactive
OC[C@@H](O)[C@@H](O)[C@H](O)[C@H](O)CO | inactive
